# Active and inactive are the calls of the source. Rule for the calls: active = hit-call score of the fitted dose curve at least 0.9, where 1 is the maximum; inactive = score below 0.9.
# Key:
# Conditions in all cases: mRNA level, 48 h; actives raise or lower the signal
# [1] = read-out: adenosine kinase (ADK) gene, ADK (gene 132); test: LTEA_HepaRG_ADK: Life Technologies and Expression Analysis (LTEA) Assay for adenosine kinase (ADK) gene using HepaRG (AID 2283471)
# In short: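 Read-out is ADK transcript level measured by qRT-PCR and normalised to three housekeeping genes. Cells are human HepaRG, dosed for 48 h at up to 100 uM in 0.5% DMSO. Gain or loss of signal is fitted against DMSO controls.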
# [2] = read-out: Alpha-fetoprotein (AFP) gene, AFP (gene 174); test: LTEA_HepaRG_AFP: Life Technologies and Expression Analysis (LTEA) Assay for Alpha-fetoprotein (AFP) gene using HepaRG (AID 2283472)
# In short: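 Measures AFP mRNA change in HepaRG after 48 h chemical exposure (8 half-log concentrations, highest 100 uM, 0.5% DMSO). Fold change relative to DMSO, fitted in both directions.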
# [3] = read-out: BCL2L11 (gene 10018); test: LTEA_HepaRG_BCL2L11: Life Technologies and Expression Analysis (LTEA) Assay for Bcl-2 (BCL2L11) gene using HepaRG (AID 2283473)
# In short: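 HepaRG, 48 h exposure, 8-pt half-log series from 100 uM in 0.5% DMSO, duplicates; qRT-PCR (Fluidigm TaqMan) for BCL2L11, housekeeping-normalized; bidirectional curve fit relative to DMSO baseline.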
# [4] = read-out: Apolipoprotein A-V (APOA5) gene, APOA5 (gene 116519); test: LTEA_HepaRG_APOA5: Life Technologies and Expression Analysis (LTEA) Assay for Apolipoprotein A-V (APOA5) gene using HepaRG (AID 2283474)
# In short: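 HepaRG, 48 h chemical exposure in serum-free induction medium, 8-pt half-log series (top 100 uM), 0.5% DMSO vehicle, duplicates. Readout: APOA5 mRNA by qRT-PCR, housekeeping-normalized; bidirectional fit vs DMSO baseline.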
# [5] = read-out: Apoptosis regulator Bcl-2 (Homo sapiens) (UniProt P10415); test: LTEA_HepaRG_BCL2: Life Technologies and Expression Analysis (LTEA) Assay for Bcl-2 gene using HepaRG (AID 2283475)
# In short: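 Each chemical was tested in duplicate on HepaRG cultures held in serum-free induction medium for 48 h, highest concentration 100 uM with half-log dilutions. Transcript levels came from multiplexed qRT-PCR, normalised to housekeeping genes; activity was scored in either direction relative to DMSO.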
# [6] = read-out: Bcl-2 (BID) gene, BID (gene 637); test: LTEA_HepaRG_BID: Life Technologies and Expression Analysis (LTEA) Assay for Bcl-2 (BID) gene using HepaRG (AID 2283476)
# In short: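 Assay used HepaRG hepatic cells treated 48 h in serum-free medium with half-log dilutions from 100 uM. Endpoint: BID mRNA, qRT-PCR, normalized to ACTB/GAPDH/POLR2A.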
# [7] = read-out: Caspase-3 (Homo sapiens) (UniProt P42574); test: LTEA_HepaRG_CASP3: Life Technologies and Expression Analysis (LTEA) Assay for cysteine-aspartic acid protease (CASP3) using HepaRG (AID 2283477)
# In short: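 HepaRG, 48 h exposure, 8 conc. (top 100 uM, half-log steps, duplicate), 0.5% DMSO vehicle; qRT-PCR of CASP3 transcript, housekeeping-normalised (ACTB/GAPDH/POLR2A); bidirectional curve fit vs DMSO baseline.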
# [8] = read-out: Cytochrome P450 (CYP24A1), CYP24A1 (gene 1591); test: LTEA_HepaRG_CYP24A1: Life Technologies and Expression Analysis (LTEA) Assay for Cytochrome P450 (CYP24A1) using HepaRG (AID 2283478)
# In short: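 qRT-PCR read-out: CYP24A1 transcript levels normalized to three housekeeping genes, bidirectional curve fits against 0.5% DMSO baseline. Human HepaRG cells treated 48 h with chemicals at eight concentrations from 100 uM in half-log steps.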
# [9] = read-out: Cytochrome P450 (CYP1A2), CYP1A2 (gene 1544); test: LTEA_HepaRG_CYP1A2: Life Technologies and Expression Analysis (LTEA) Assay for Cytochrome P450 (CYP1A2) using HepaRG (AID 2283479)
# In short: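 HepaRG, 48 h exposure, top 100 uM, half-log 8-pt, 0.5% DMSO vehicle, duplicates. Readout: TaqMan qRT-PCR of CYP1A2 mRNA, housekeeping-normalized (ACTB/GAPDH/POLR2A). Gain/loss fit relative to DMSO baseline.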
# [10] = read-out: cysteine-aspartic acid protease (CASP8), CASP8 (gene 841); test: LTEA_HepaRG_CASP8: Life Technologies and Expression Analysis (LTEA) Assay for cysteine-aspartic acid protease (CASP8) using HepaRG (AID 2283480)
# In short: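 Concentration-response in duplicate up to 100 uM (half-log steps, 0.5% DMSO) on differentiated HepaRG cultures for 48 h. Expression change of CASP8 mRNA is determined by TaqMan qRT-PCR with housekeeping-gene normalization.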
# [11] = read-out: Cytochrome P450 (CYP2B6), CYP2B6 (gene 1555); test: LTEA_HepaRG_CYP2B6: Life Technologies and Expression Analysis (LTEA) Assay for Cytochrome P450 (CYP2B6) using HepaRG (AID 2283481)
# In short: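 Read-out is CYP2B6 mRNA by TaqMan qRT-PCR, normalized to three housekeeping genes and fitted bidirectionally against 0.5% DMSO baseline. Human HepaRG cells received test chemicals for 48 h, top concentration 100 uM, half-log dilutions.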
# [12] = read-out: CYP2C8 (gene 1558); test: LTEA_HepaRG_CYP2C8: Life Technologies and Expression Analysis (LTEA) Assay for CYP2C8 using HepaRG (AID 2283483)
# In short: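 This is a transcriptional endpoint in HepaRG cultures: 48 h exposure, highest concentration 100 uM. CYP2C8 mRNA is quantified by TaqMan qRT-PCR.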
# [13] = read-out: CYP2C9 (gene 1559); test: LTEA_HepaRG_CYP2C9: Life Technologies and Expression Analysis (LTEA) Assay for CYP2C9 using HepaRG (AID 2283484)
# In short: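 Eight-point concentration-response (highest 100 uM, half-log dilutions) in HepaRG cells for 48 h; CYP2C9 expression by qRT-PCR normalized to ACTB, GAPDH, POLR2A. Bidirectional fit, DMSO baseline.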
# [14] = read-out: CYP2E1 (gene 1571); test: LTEA_HepaRG_CYP2E1: Life Technologies and Expression Analysis (LTEA) Assay for CYP2E1 using HepaRG (AID 2283485)
# In short: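 Assay uses 48 h exposure of HepaRG hepatic cells, eight concentrations to 100 uM. Expression of CYP2E1 is quantified by TaqMan qRT-PCR with ACTB, GAPDH and POLR2A normalization; curves fitted in both directions relative to vehicle.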
# [15] = read-out: CYP4A11 (gene 1579); test: LTEA_HepaRG_CYP4A11: Life Technologies and Expression Analysis (LTEA) Assay for CYP4A11 using HepaRG (AID 2283486)
# In short: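 CYP4A11 transcript levels were quantified by TaqMan qRT-PCR after HepaRG human liver cells were treated for 48 hours with test chemicals (top 100 uM, half-log dilutions, 0.5% DMSO). Gain or loss of signal was fitted relative to DMSO.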
# [16] = read-out: Cytochrome P450 3A4 (Homo sapiens) (UniProt P08684); test: LTEA_HepaRG_CYP3A4: Life Technologies and Expression Analysis (LTEA) Assay for CYP3A4 using HepaRG (AID 2283487)
# In short: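 HepaRG, 48 h exposure, 8-pt CRC from 100 uM (half-log), 0.5% DMSO, duplicates; serum-free induction medium. Readout: CYP3A4 mRNA, qRT-PCR, ACTB/GAPDH/POLR2A normalization. Bidirectional fit vs DMSO.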
# [17] = read-out: DNA damage-inducible transcript 3 (DDIT3), DDIT3 (gene 1649); test: LTEA_HepaRG_DDIT3: Life Technologies and Expression Analysis (LTEA) Assay for DNA damage-inducible transcript 3 (DDIT3) using HepaRG (AID 2283488)
# In short: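 Eight-point concentration-response (100 uM highest, half-log dilutions) in HepaRG, 48 h, duplicate wells. Endpoint: qRT-PCR mRNA, normalized (ACTB, GAPDH, POLR2A), bidirectional fitting with DMSO as baseline.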
# [18] = read-out: Pro-epidermal growth factor (Homo sapiens) (UniProt P01133); test: LTEA_HepaRG_EGF: Life Technologies and Expression Analysis (LTEA) Assay for Epidermal growth factor (EGF) using HepaRG (AID 2283489)
# In short: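 qRT-PCR readout of EGF transcript after 48 h chemical exposure of HepaRG cells; eight concentrations from 100 uM down in half-log steps, duplicate wells, 0.5% DMSO vehicle. Bidirectional curve fitting against DMSO baseline.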
# [19] = read-out: Early growth response protein 1 (EGR1) transcription factor, EGR1 (gene 1958); test: LTEA_HepaRG_EGR1: Life Technologies and Expression Analysis (LTEA) Assay for Early growth response protein 1 (EGR1) transcription factor using HepaRG (AID 2283490)
# In short: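 EGR1 expression change in human HepaRG after 48 h chemical exposure, assessed by housekeeping-normalized qRT-PCR; concentration-response up to 100 uM, fitted in both directions against DMSO controls.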
# [20] = read-out: Cytochrome P450 2C19 (Homo sapiens) (UniProt P33261); test: LTEA_HepaRG_CYP2C19: Life Technologies and Expression Analysis (LTEA) Assay for CYP2C19 using HepaRG (AID 2283482)
# In short: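 HepaRG, 48 h chemical exposure, 8-pt half-log series from 100 uM in 0.5% DMSO, duplicates. Readout: CYP2C19 mRNA by TaqMan qRT-PCR, housekeeping-normalized. Bidirectional fit vs DMSO baseline; phenobarbital 1mM as induction control.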
# Cytochrome P450 3A4 (Homo sapiens), sequence (P08684 whole entry, looked up): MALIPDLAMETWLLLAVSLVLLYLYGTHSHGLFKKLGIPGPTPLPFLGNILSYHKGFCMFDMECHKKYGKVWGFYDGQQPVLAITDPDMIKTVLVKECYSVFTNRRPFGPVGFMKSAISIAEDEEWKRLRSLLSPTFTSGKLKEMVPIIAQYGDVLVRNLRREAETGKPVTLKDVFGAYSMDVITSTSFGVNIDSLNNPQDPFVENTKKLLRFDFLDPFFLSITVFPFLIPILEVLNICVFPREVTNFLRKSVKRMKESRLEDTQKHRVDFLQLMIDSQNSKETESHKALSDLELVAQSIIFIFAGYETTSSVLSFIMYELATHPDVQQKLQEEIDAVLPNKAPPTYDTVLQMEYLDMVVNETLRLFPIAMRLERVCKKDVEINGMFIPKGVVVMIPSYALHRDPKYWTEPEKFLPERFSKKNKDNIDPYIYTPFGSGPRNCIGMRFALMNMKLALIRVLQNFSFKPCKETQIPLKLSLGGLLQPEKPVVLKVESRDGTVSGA
# Caspase-3 (Homo sapiens), sequence (P42574 whole entry, looked up): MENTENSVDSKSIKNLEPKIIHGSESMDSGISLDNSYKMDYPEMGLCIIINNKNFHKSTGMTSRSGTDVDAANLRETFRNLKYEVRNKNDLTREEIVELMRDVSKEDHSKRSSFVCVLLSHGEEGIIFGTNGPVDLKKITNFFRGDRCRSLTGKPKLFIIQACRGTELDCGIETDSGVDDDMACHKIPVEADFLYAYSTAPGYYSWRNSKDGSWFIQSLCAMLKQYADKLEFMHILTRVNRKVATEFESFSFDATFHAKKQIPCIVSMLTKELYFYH
# Apoptosis regulator Bcl-2 (Homo sapiens), sequence (P10415 whole entry, looked up): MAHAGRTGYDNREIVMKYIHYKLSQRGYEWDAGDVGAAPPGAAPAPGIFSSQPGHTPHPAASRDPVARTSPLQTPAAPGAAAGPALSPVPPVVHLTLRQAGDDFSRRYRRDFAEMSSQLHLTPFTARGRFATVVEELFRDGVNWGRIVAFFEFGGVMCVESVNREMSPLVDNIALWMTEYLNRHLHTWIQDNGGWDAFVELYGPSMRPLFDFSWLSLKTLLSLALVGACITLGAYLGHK
# Cytochrome P450 2C19 (Homo sapiens), sequence (P33261 whole entry, looked up): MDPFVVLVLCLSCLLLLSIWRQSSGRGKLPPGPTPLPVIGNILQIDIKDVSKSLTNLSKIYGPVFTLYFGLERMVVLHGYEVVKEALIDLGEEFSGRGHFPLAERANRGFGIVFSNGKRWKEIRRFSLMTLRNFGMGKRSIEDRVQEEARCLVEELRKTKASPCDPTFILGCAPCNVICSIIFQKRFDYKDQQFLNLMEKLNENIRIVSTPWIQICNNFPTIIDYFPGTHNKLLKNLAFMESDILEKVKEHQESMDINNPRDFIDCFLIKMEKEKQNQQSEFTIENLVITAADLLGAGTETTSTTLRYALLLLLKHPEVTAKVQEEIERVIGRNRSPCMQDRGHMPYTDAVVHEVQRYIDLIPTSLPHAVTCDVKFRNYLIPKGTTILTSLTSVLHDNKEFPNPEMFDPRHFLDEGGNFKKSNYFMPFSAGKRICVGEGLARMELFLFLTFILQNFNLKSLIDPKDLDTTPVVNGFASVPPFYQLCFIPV
structure (smiles),measurement,setting,value
CC[C@H](NC(=O)c1cc(F)ccc1NS(=O)(=O)c1cccc2cccnc12)c1ccccc1,outcome,[1],inactive
same,AC50,[2],32.1 µM (active)
same,outcome,[3],inactive
same,AC50,[4],60.5 µM (active)
same,outcome,[5],inactive
same,outcome,[6],inactive
same,outcome,[7],inactive
same,outcome,[8],inactive
same,AC50,[9],76 µM (active)
same,outcome,[10],inactive
same,AC50,[11],88.2 µM (active)
same,outcome,[12],inactive
same,AC50,[13],78.5 µM (active)
same,AC50,[14],22.3 µM (active)
same,AC50,[15],22.4 µM (active)
same,AC50,[16],0.957 µM (active)
same,AC50,[17],47.8 µM (active)
same,AC50,[18],11.5 µM (active)
same,outcome,[19],inactive
CN(C[C@@H](CC[N+]12CCC(C3CCCCC3)(CC1)CC2)c1ccc(Cl)c(Cl)c1)C(=O)c1cc(C(F)(F)F)cc(C(F)(F)F)c1,outcome,[1],inactive
same,AC50,[2],23.2 µM (active)
same,outcome,[3],inactive
same,AC50,[4],8.93 µM (active)
same,outcome,[5],inactive
same,outcome,[6],inactive
same,outcome,[7],inactive
same,outcome,[8],inactive
same,AC50,[9],11.5 µM (active)
same,outcome,[10],inactive
same,AC50,[11],18 µM (active)
same,AC50,[12],25.4 µM (active)
same,AC50,[13],12.9 µM (active)
same,AC50,[14],13.7 µM (active)
same,AC50,[15],21.1 µM (active)
same,AC50,[16],30.9 µM (active)
same,AC50,[17],12.1 µM (active)
same,outcome,[18],inactive
same,AC50,[19],54.4 µM (active)
c1ccc(C[n+]2cccc3ccccc32)cc1,outcome,[1],inactive
same,AC50,[2],35 µM (active)
same,AC50,[3],32.4 µM (active)
same,AC50,[4],31.4 µM (active)
same,AC50,[5],35.1 µM (active)
same,outcome,[6],inactive
same,outcome,[7],inactive
same,outcome,[8],inactive
same,outcome,[9],inactive
same,outcome,[10],inactive
same,AC50,[11],50 µM (active)
same,AC50,[20],50 µM (active)
same,AC50,[12],30 µM (active)
same,AC50,[13],31 µM (active)
same,AC50,[14],24.6 µM (active)
same,AC50,[15],22.3 µM (active)
same,AC50,[16],33.4 µM (active)
same,AC50,[17],30.9 µM (active)
same,outcome,[18],inactive
same,outcome,[19],inactive
C[C@]12CC[C@@H]3c4ccc(O)cc4CC[C@H]3[C@@H]1CCC2=O,outcome,[1],inactive
same,AC50,[2],26.6 µM (active)
same,outcome,[3],inactive
same,outcome,[4],inactive
same,outcome,[5],inactive
same,outcome,[6],inactive
same,outcome,[7],inactive
same,outcome,[10],inactive
same,AC50,[17],64.5 µM (active)
same,AC50,[18],22.4 µM (active)
Cc1cc(F)ccc1-c1cc(N2CC[C@@H](O)[C@H]2CO)ncc1N(C)C(=O)C(C)(C)c1cc(C(F)(F)F)cc(C(F)(F)F)c1,outcome,[1],inactive
same,AC50,[2],18 µM (active)
same,AC50,[3],52.7 µM (active)
same,AC50,[4],12.9 µM (active)
same,AC50,[5],19.7 µM (active)
same,outcome,[6],inactive
same,AC50,[7],76.6 µM (active)
same,outcome,[8],inactive
same,AC50,[9],21.1 µM (active)
same,outcome,[10],inactive
same,AC50,[11],22.3 µM (active)
same,AC50,[12],21.4 µM (active)
same,outcome,[13],inactive
same,AC50,[14],10.3 µM (active)
same,AC50,[15],15.7 µM (active)
same,AC50,[16],0.588 µM (active)
same,AC50,[17],71.1 µM (active)
same,AC50,[18],5.44 µM (active)
same,AC50,[19],61.2 µM (active)
CCCCCCCCCC(=O)O,outcome,[1],inactive
same,outcome,[2],inactive
same,outcome,[3],inactive
same,outcome,[4],inactive
same,outcome,[5],inactive
same,outcome,[6],inactive
same,outcome,[7],inactive
same,outcome,[8],inactive
same,outcome,[9],inactive
same,outcome,[10],inactive
same,outcome,[11],inactive
same,outcome,[12],inactive
same,outcome,[13],inactive
same,outcome,[14],inactive
same,outcome,[15],inactive
same,outcome,[16],inactive
same,outcome,[17],inactive
same,outcome,[18],inactive
same,outcome,[19],inactive
O=c1[nH]sc2ccccc12,outcome,[1],inactive
same,outcome,[3],inactive
same,outcome,[4],inactive
same,outcome,[5],inactive
same,outcome,[6],inactive
same,outcome,[7],inactive
same,outcome,[8],inactive
same,AC50,[9],80.3 µM (active)
same,outcome,[10],inactive
same,outcome,[11],inactive
same,outcome,[20],inactive
same,outcome,[12],inactive
same,outcome,[13],inactive
same,outcome,[14],inactive
same,outcome,[15],inactive
same,outcome,[16],inactive
same,outcome,[17],inactive
same,outcome,[18],inactive
same,outcome,[19],inactive

# Reference: PubChem BioAssay (EPA / NIEHS)
